Consider 27 compounds from PubChem BioAssay (NCATS).

Where “and” joins values, the source holds several entries; their conditions need not be identical. Equal entries are not always repeated. Results filed as inconclusive are left out. Some compounds were tested as several samples or in several runs, with calls that do not always agree. Calls of active or inactive are those of the source. Calls come from the whole dose curve; as a rule, active = well fitted curve in either direction with a large enough effect; inconclusive = small, poorly fitted or top-dose-only effect; inactive = flat fitted curve, though single readings scatter.

The target in the test is Lysosomal alpha-glucosidase (Homo sapiens) (UniProt P10253). The test is described as follows: Confirmation of Inhibitors and Activators of Purified Human alpha-Glucosidase (AID 2115). To be noted: purified human GAA enzyme activity; series mostly up to 76.2 µM; activity change, negative = inhibition: at the top concentration. From the text:
NIH Chemical Genomics Center [NCGC]
NIH Molecular Libraries Probe Production centers Network [MLPCN]
Assay Submitter (PI): Wei Zheng
Alpha-glucosidase is responsible for hydrolysis of terminal, non-reducing 1,4-linked alpha-D-glucose residues with release of alpha-D-glucose. It is a lysosomal hydrolase that is required for the degradation of a small percentage (1-3%) of cellular glycogen in human. Deficiency of this enzyme results in glycogen-storage disease type II (GSDII), also referred to as Pompe disease, an autosomal recessive disorder. Structurally normal glycogen is accumulated in lysosomes and cytoplasm in affected patients, primarily in muscle tissues. Excessive glycogen storage within lysosomes may interrupt normal functioning of other organelles and leads to cellular injury. In turn, this leads to enlargement and dysfunction of the entire organ involved (eg, cardiomyopathy and muscle weakness).
It has reported that the improper folding and trafficking of alpha-glucosidase resulting from the genetic mutations may account for a significant number of Pompe patients. […] We optimized this alpha-glucosidase assay in 1536-well plate format for identifying the novel small molecule inhibitors with the structures other than the sugar analogs in order to develop the new pharmacological chaperones.
NCGC Assay Protocol Summary:
This is a fluorogenic enzyme assay with 4-methylumbelliferyl-alpha-D-[…] as the substrate and human […] as the enzyme preparation. Upon the hydrolysis of this fluorogenic substrate, the resulting product, 1. 4-methyllumbelliferone, can be excited at 365 nm and emits at 440 nm which can be detected by a standard fluorescence plate reader. Data were normalized to the controls for basal activity (without enzyme) and 100% activity (with enzyme). The AC50 values were determined from concentration-response data modeled with the standard Hill equation.
Assay buffer: 50 mM citric acid (titrated with potassium phosphate to pH 5.0), 0.005% Tween-20, pH 5.0. (pH 5.0 is an optimal condition for this enzyme assay)
1536-well assay protocol for the human alpha-glucosidase:
(1) Add 2 ul/well of enzyme (4 nM final)
(2) Add 23 nL compounds in DMSO solution. The final titration was 0.7 nM to 77 uM.
(3) Add 1 ul of substrate (400 uM final)
(4) Incubate at room temperature for 20 min.
(5) Add 2 ul stop solution (1M NaOH and 1M Glycine mixture, pH 10)
(6) Detect the assay plate in a ViewLux plate reader (PerkinElmer) with Ex=365 nm and Em=440nm.
Keywords: Alpha-glucosidase, Pompe Disease, pharmacological chaperone, chaperone therapy, high throughput screening, alpha-glucosidase inhibitor, MLSMR, MLSCN, NIH Roadmap, qHTS and NCGC
Regarding `CC(=O)c1ccc(N2CCN(S(=O)(=O)c3ccc4c(c3)C(Cl)(Cl)C(=O)N4)CC2)cc1`, the Potency was 32.6 µM (active) and inactive. In the case of `Cc1ccc(N2CCN(S(=O)(=O)c3ccc4c(c3)CC(=O)N4)CC2)cc1`, the “activity change, negative = inhibition” value was -1.54% [at 144 µM] (inactive). On to `CC(=O)c1ccc(N2CCN(C(=O)c3ccc4c(c3)CCC(=O)N4)CC2)cc1`, for which the “activity change, negative = inhibition” value was -2.3% (inactive). In the case of `O=C1Cc2cc(S(=O)(=O)N3CCN(c4ccc([N+](=O)[O-])cc4)CC3)ccc2N1`, the Potency was 3.66 µM (active). Take `CC(=O)c1ccc(N2CCN(S(=O)(=O)c3ccc4c(c3)CCC(=O)N4)CC2)cc1`: the “activity change, negative = inhibition” value is -6.19% (inactive). On the same count and under the same terms, the result for `O=C1Cc2cc(S(=O)(=O)N3CCNCC3)ccc2N1` reads -7.88% (inactive); that for `CC(=O)Nc1ccc(S(=O)(=O)N2CCN(c3ccc(C(C)=O)cc3)CC2)cc1`, -7.6% (inactive). Consider `N#Cc1ccc(N2CCN(S(=O)(=O)c3ccc4c(c3)CC(=O)N4)CC2)cc1`, for which the Potency is 2.91 µM (active). On to `COc1ccc(N2CCN(S(=O)(=O)c3ccc4c(c3)CC(=O)N4)CC2)cc1`, for which the Potency was 23.7 µM (active). As for `CC(=O)c1ccc(N2CCN(S(=O)(=O)c3ccc4c(c3)C(=O)OC4)CC2)cc1`, the “activity change, negative = inhibition” value is -4.1% (inactive). As to `CC(=O)c1ccc(N2CCN(S(=O)(=O)c3ccc4c(c3)CC(=O)N4)CC2)cc1`, the Potency was 730 nM (active) and 749 nM (active) and 819 nM (active).

Take `CC(=O)c1ccc(N2CCN(S(=O)(=O)c3ccc4c(c3)CCCC(=O)N4)CC2)cc1`: the “activity change, negative = inhibition” value was -3.1% (inactive). In the case of `CC(=O)c1ccc(N2CCN(S(=O)(=O)c3cc4c(cc3Cl)NC(=O)C4)CC2)cc1`, the Potency was 1.63 µM (active) and 4.61 µM (active). Still for that read-out and setting: the result for `O=C1Cc2cc(S(=O)(=O)N3CCN(c4cccc(C(F)(F)F)c4)CC3)ccc2N1` reads 14.9 µM (active). As for `CC(=O)c1ccc(N2CCN(S(=O)(=O)c3ccc4c(c3)oc(=O)n4C)CC2)cc1`, the “activity change, negative = inhibition” value is -0.854% (inactive). Same read-out and setting: the result for `CC(=O)c1ccc(N2CCN(S(=O)(=O)c3ccc4c(c3)CC(C)N4C(C)=O)CC2)cc1` (configuration not stated) reads -2.39% (inactive); that for `CC(=O)c1ccc(N2CCN(S(=O)(=O)c3ccc4c(c3)n(C)c(=O)n4C)CC2)cc1`, -4.43% (inactive).

`O=C1Cc2cc(S(=O)(=O)N3CCN(c4ccc(O)cc4)CC3)ccc2N1`: the Potency was 1.88 µM (active). The same measure, in the same setting: as for `O=Cc1ccc(N2CCN(S(=O)(=O)c3ccc4c(c3)CC(=O)N4)CC2)cc1`, the figure is 3.66 µM (active). Consider `CC(=O)c1ccc(N2CCN(S(=O)(=O)c3ccc4[nH]c(=O)oc4c3)CC2)cc1`, for which the “activity change, negative = inhibition” value is -9% (inactive). For the compound `O=C1Cc2cc(S(=O)(=O)N3CCN(c4ccc(CO)cc4)CC3)ccc2N1`, the Potency is 13 µM (active).

Regarding `CC(=O)c1ccc(N2CCN(S(=O)(=O)c3ccc4c(c3)OCC(=O)N4)CC2)cc1`, the “activity change, negative = inhibition” value was 0.582% (inactive). With `CC(=O)N1CCN(S(=O)(=O)c2ccc3c(c2)CC(=O)N3)CC1`, the Potency was 11.9 µM (active). For `CC(=O)c1ccc(N2CCN(S(=O)(=O)c3ccc4c(c3)CCCN4C(C)=O)CC2)cc1`, the “activity change, negative = inhibition” value is -8.63% (inactive). On the same count and under the same terms, the result for `CC(=O)c1ccc(N2CCN(S(=O)(=O)c3ccc(N4CCCC4=O)cc3)CC2)cc1` reads -3.95% (inactive); that for `CC(=O)c1ccc(N2CCN(C(=O)c3ccc4c(c3)CC(=O)N4)CC2)cc1`, -3.41% (inactive). The same measure, in the same setting: the result for `CC(=O)c1ccc(N2CCN(S(=O)(=O)c3ccc4[nH]c(=O)[nH]c4c3)CC2)cc1` reads -12.1% (inactive).
